Compound activity: PubChem, National Center for Advancing Translational Sciences (NCATS)
Shown are actives, neighbours in structure and some others; about 19% of the full set was active somewhere.
HT1080 IDH1KD tx = toxicity to HT-1080 IDH1 knockdown cells (counter line). HT-1080 IDH1 knockdown viability, ATP luminescence, 48 h. Potency, µM (top dose mostly 46.1 µM), for inactives: top-dose activity, negative = toxicity, actives largely listed as cytotoxic. 360,000 compounds, 2% hits. AID 686971;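 note: potency is the fitted concentration of half-maximal effect; 0% = DMSO wells and -100% = cell-free medium wells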
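Luminescent ATP read-out (CellTiter-Glo, 10 min at room temperature) after 48 h compound exposure at 37 °C gave viability of IDH1-knockdown HT-1080 cells. Activity was normalised to DMSO and cell-free wells, then fitted as concentration-response curves.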
TDP1 cell noCPT = qHTS for Inhibitors of human tyrosyl-DNA phosphodiesterase 1 (TDP1): qHTS in cells in absence of CPT. DT40 Tdp1-/- hTDP1 cells, no CPT, ATP luminescence, 48 h. Potency, µM (titrated, usually from 46.2 µM), without a hit: at the highest dose activity change, negative = growth inhibition, most hits filed as inhibitors. 420,000 compounds, 15% hits; note: potency is the fitted concentration of half-maximal effect; nearly all actives have a fitted effect of over 55% in size
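Stably hTDP1-transfected Tdp1-null chicken DT40 cells were treated with library compounds minus camptothecin and grown for at least 48 hr at 37 °C, after which cellular ATP was quantified by luminescence.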
HT1080NT lethal = kills 2HG-producing HT-1080-NT fibrosarcoma cells | HT-1080-NT fibrosarcoma viability, CellTiter-Glo ATP luminescence, 48 h | 360,000 compounds, 1.6% hits | Potency, µM (titrated, usually from 46.1 µM), without a hit: at the highest dose activity, negative = less viability, most hits filed as cytotoxic;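 note: NT is the 2HG producing partner of a matched IDH1 knockdown line; potency is the fitted concentration of half-maximal effect; 0% = DMSO-treated cells and -100% = media-only wells without cells; nearly all actives have a fitted effect of over 55% in size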
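Toxicity toward the 2HG-producing NT line was scored as %Activity, normalised to DMSO and no-cell wells, from CellTiter-Glo luminescence after 48 hours' treatment.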
IL-1B inflam inh = blocks inflammasome-driven IL-1 beta release. activity change, % at 57.5 µM. THP-1 LPS/ATP IL-1B secretion, AlphaLISA, 16 h; active compounds read low. 360,000 compounds, 4.7% hits; in the data active = activity change below about -50%; inconclusive = mostly about -30% to -49%
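Secreted IL-1B measured by AlphaLISA bead assay after 16 h compound exposure of THP-1 cells; compounds (final up to 57.5 uM) added 1 h before LPS (250 ng/mL) and ATP (1.25 mM) stimulation; lower signal means less secretion.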
DT40 TDP1 CPT = DT40-hTDP1 cell growth loss with CPT; chicken DT40 Tdp1-/-;hTDP1 cells + 20 nM CPT, ATP luminescence, 48 h; Potency, µM (series often up to 46.2 µM), for the others: at the top dose activity change, negative = growth inhibition, most hits filed as inhibitors; 420,000 compounds, 12% hits; AID 686979; note: potency is the fitted concentration of half-maximal effect; nearly all actives have a fitted effect of over 55% in size
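Chicken DT40 Tdp1-/- cells stably complemented with human TDP1 were seeded at 400 cells/well in medium containing 20 nM camptothecin, exposed to pin-transferred compounds, and grown at 37 °C for at least 48 hr. Viability was read as ATP luminescence.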
Starred values were filed as active, the others as inactive; ! = not active in a repeat. Unless noted, calls come from the whole dose curve; as a rule, active = well fitted curve in the direction sought with a large enough effect; inconclusive = small, poorly fitted or top-dose-only effect, or another doubt; inactive = no such curve, though single readings can be large; an effect the other way counts as inactive or inconclusive. Unless noted, % is set by controls: 0 for no effect and ±100 for the full control effect.

For Cc1nc2nc(SCC(=O)NCCc3ccc(Cl)cc3)nn2c(C)c1Cc1c(F)cccc1Cl the results were TDP1 cell noCPT -24% and DT40 TDP1 CPT -7%.
Cc1ccc(-n2nnnc2SCC(=O)N2CC(=O)Nc3ccccc32)cc1 was read as HT1080 IDH1KD tx 1%, TDP1 cell noCPT inconclusive, HT1080NT lethal 0%, IL-1B inflam inh 1 and DT40 TDP1 CPT inconclusive.
Screening Cc1ccccc1NCC(=O)Nc1cc(S(=O)(=O)N2CCCCC2)ccc1C returned HT1080 IDH1KD tx 0%, TDP1 cell noCPT 21µM*, HT1080NT lethal 3%, IL-1B inflam inh -25 and DT40 TDP1 CPT inconclusive.
Screening Cc1cc(C)c2sc(N(Cc3cccnc3)C(=O)CCS(=O)(=O)c3ccccc3)nc2c1 returned TDP1 cell noCPT 2.9µM* and DT40 TDP1 CPT 4.1µM*.
For COc1ccc(S(=O)(=O)N2CCN(c3ccc4nnc(-c5ccc(F)cc5)n4n3)CC2)cc1 the results were HT1080 IDH1KD tx -23%, TDP1 cell noCPT 15µM*, HT1080NT lethal -21%, IL-1B inflam inh -9 and DT40 TDP1 CPT 12µM*.
For C/C(=N\Nc1ccc(C(=O)O)cc1)c1ccc2c(c1)Nc1ccccc1S2 the results were HT1080 IDH1KD tx inconclusive, TDP1 cell noCPT inconclusive, HT1080NT lethal -19%, IL-1B inflam inh 0 and DT40 TDP1 CPT inconclusive.
`Cc1cc(NC(=O)c2ccc(C)s2)n(-c2nc3ccccc3[nH]2)n1` gave HT1080 IDH1KD tx 0%, TDP1 cell noCPT 21µM*, HT1080NT lethal -7%, IL-1B inflam inh -26 and DT40 TDP1 CPT inconclusive.
`CCCn1c(=O)c2sccc2n2c(CCCC(=O)Nc3ccccc3F)nnc12` gave TDP1 cell noCPT inconclusive and DT40 TDP1 CPT 0%.
Screening Cc1cc(/C=C2/NC(=O)NC2=O)c(C)n1-c1ccccn1 returned HT1080 IDH1KD tx 2%, TDP1 cell noCPT -10%, HT1080NT lethal -5%, IL-1B inflam inh 42 and DT40 TDP1 CPT -5%.
`CCc1noc(-c2ccc(NCc3ccccc3)c([N+](=O)[O-])c2)n1` gave TDP1 cell noCPT 18µM* and DT40 TDP1 CPT 23µM*.
Screening COc1cccc(C(=O)Nc2ccccc2N2CCN(C(=O)c3ccccc3)CC2)c1 returned HT1080 IDH1KD tx -2%, TDP1 cell noCPT 21µM*, HT1080NT lethal 1%, IL-1B inflam inh -23 and DT40 TDP1 CPT inconclusive.
O=C(Nc1ccc(Br)cc1)C(c1ccccc1)c1ccccc1 was read as HT1080 IDH1KD tx -13%, TDP1 cell noCPT inconclusive, HT1080NT lethal -16%, IL-1B inflam inh 12 and DT40 TDP1 CPT -15%.
For CN(C)c1ccc(/C=C/c2sc3ccccc3[n+]2Cc2ccccc2)cc1 the results were TDP1 cell noCPT 0.1µM* and DT40 TDP1 CPT 0.11µM*.
Screening Cc1ccc(-n2ncc(C(=O)N3CCN(c4ccccc4F)CC3)c2C2CCN(C(=O)OC(C)(C)C)CC2)cc1C returned TDP1 cell noCPT -19% and DT40 TDP1 CPT inconclusive.
For N=c1c2ccccc2nc2n1CCCCCCCCCCC2 the results were HT1080 IDH1KD tx 23µM*, TDP1 cell noCPT 7.3µM*, HT1080NT lethal inconclusive, IL-1B inflam inh -87* and DT40 TDP1 CPT 5.2µM*.
For Cc1nc2cnc(N3CCN(C)CC3)nc2n(CCc2ccccc2)c1=O the results were TDP1 cell noCPT inconclusive and DT40 TDP1 CPT -3%.
`CC(=O)NC(c1cccc([N+](=O)[O-])c1)c1c(OC(C)=O)ccc2ccccc12` (stereo unspecified) gave HT1080 IDH1KD tx -18%, TDP1 cell noCPT inconclusive, HT1080NT lethal -23%, IL-1B inflam inh -1 and DT40 TDP1 CPT -28%.
`Cc1nn(CC(=O)NCCN2CCOCC2)c(=O)c2cc3sccc3n12` gave HT1080 IDH1KD tx 0%, TDP1 cell noCPT -4%, HT1080NT lethal 6%, IL-1B inflam inh -5 and DT40 TDP1 CPT 11%.
Screening CCOC(=O)Cn1nc(/C=C/c2ccc(OC)cc2)ccc1=O returned HT1080 IDH1KD tx -3%, TDP1 cell noCPT -27%, HT1080NT lethal 0%, IL-1B inflam inh -29 and DT40 TDP1 CPT -19%.
Screening CCOC(=O)c1ccc(N2C(=O)c3n[nH]c(-c4ccco4)c3C2c2ccc(C)cc2)cc1 (stereo unspecified) returned TDP1 cell noCPT 10µM* and DT40 TDP1 CPT 26µM*.
CCOc1ccccc1NC(c1nnc(-c2ccccc2)o1)c1ccc(F)cc1Cl (stereo unspecified) was read as TDP1 cell noCPT 21µM* and DT40 TDP1 CPT inconclusive.
Screening CC(Oc1cc2oc(=O)c3c(c2cc1Cl)CCCC3)C(=O)NCCN1CCOCC1 (stereo unspecified) returned HT1080 IDH1KD tx -14%, TDP1 cell noCPT 13µM*, HT1080NT lethal -3%, IL-1B inflam inh 12 and DT40 TDP1 CPT inconclusive.
COCCCN(C(=O)C1=COCCO1)c1c(N)n(Cc2ccccc2)c(=O)[nH]c1=O was read as HT1080 IDH1KD tx -2%, TDP1 cell noCPT -17%, HT1080NT lethal -1%, IL-1B inflam inh -7 and DT40 TDP1 CPT -2%.
For CC1(C)CC(=O)C(C2=NC3(CCCCCC3)Cc3ccccc32)=C(O)C1 the results were HT1080 IDH1KD tx -11%, TDP1 cell noCPT inconclusive, HT1080NT lethal -17%, IL-1B inflam inh inconclusive and DT40 TDP1 CPT inconclusive.
Screening COc1cc(NC(=O)c2ccccc2)c(OC)cc1NC(=O)Cc1ccc(F)cc1 returned HT1080 IDH1KD tx -25%, TDP1 cell noCPT 21µM*, HT1080NT lethal -11%, IL-1B inflam inh -18 and DT40 TDP1 CPT -1%.
Screening COc1ccc2[nH]c3c(c2c1)CCN1C(=O)C(CC(=O)NCC24CC5CC(CC(C5)C2)C4)C[C@H](C(=O)N2CCOCC2)[C@@]31CCC1CCCC1 (stereo partly specified) returned HT1080 IDH1KD tx 8%, TDP1 cell noCPT inconclusive, HT1080NT lethal 10%, IL-1B inflam inh -62* and DT40 TDP1 CPT inconclusive.
Cc1ccc(NC2CCCN(C(=O)c3cc(C(C)C)[nH]n3)C2)cc1C (stereo unspecified) was read as HT1080 IDH1KD tx 2%, TDP1 cell noCPT -19%, HT1080NT lethal -7%, IL-1B inflam inh 0 and DT40 TDP1 CPT -17%.
`Cc1cccc(N2CCN(C(=O)CNC(=O)C3CCCCC3)CC2)c1C` gave HT1080 IDH1KD tx inconclusive, TDP1 cell noCPT inconclusive, HT1080NT lethal -20%, IL-1B inflam inh 3 and DT40 TDP1 CPT 18µM*.
